The entries come from a sample that favours hits as a whole.
LASV entry inh: Lassa virus entry inhibition; AID 540256; Potency, µM (top dose mostly 37.9 µM), actives largely listed as inhibitors; Lassa virus pseudotype entry inhibition, cell reporter; actives 1.2% (n = 300,000); calls by dose curve; tested in HEK293 cells; note: nearly all actives have a fitted effect of over 50% in size
Marburg entry inh: inhibitors of Marburg virus binding or cell entry | Marburg virus pseudotyped entry inhibition, cell reporter | Potency, µM (top dose mostly 37.8 µM), hits mostly inhibitors | actives 1.8% (n = 300,000) | AID 540276; calls by dose curve; tested in HEK293 cells
VACV mCherry inh: inhibitors of vaccinia virus infection (mCherry reporter signal) | Vaccinia virus mCherry reporter infection, fluorescence | Potency, µM (series often up to 36.5 µM), most hits filed as inhibitors | actives 0.63% (n = 310,000) | AID 720579; calls by dose curve; tested in A549 cells; note: nearly all actives have a fitted effect of over 35% in size
Vaccinia Venus: vaccinia inhibition (Venus reporter); Potency, µM (doses to about 36.5 µM), hits mostly inhibitors; actives 0.46% (n = 330,000); Vaccinia virus Venus reporter expression, fluorescence; calls by dose curve; tested in A549 cells; note: nearly all actives have a fitted effect of over 30% in size
Shiga inhibitor: blocks Shiga toxin action in Vero cells | inhibition, % at 38.7 µM | actives 9.2% (n = 290,000) | Vero cells, Shiga toxin protein synthesis inhibition reporter | AID 2315; in the data active = inhibition mostly above about 28%, no sharp cut-off; inactive = mostly below about 43%
CHX counter: affects cycloheximide protein synthesis inhibition readout, counter-screen | AID 2314 | cell reporter, cycloheximide protein synthesis inhibition counterscreen | actives 12% (n = 300,000) | max response, %; in the data active = max response mostly above about 13%, no sharp cut-off; inactive = mostly below about 14%; note: read at 38.3 µM for the half of the compounds with a filed dose
Large screens that a line does not name were inactive.

CCCCOC(=O)c1ccc(OC(=O)c2sc3ncn(Cc4cccc(F)c4)c(=O)c3c2C)cc1	none (no result: Marburg entry inh, Shiga inhibitor, CHX counter)
CCC(C)NC(=O)CSc1nnc(-c2c[nH]c3ccccc23)o1 (configuration not stated)	none
CC(=O)c1c(C)n(CC(=O)NCc2ccco2)c2ccccc12	Marburg entry inh inconclusive
Cc1cc2c(cc1C)NC(CC(=O)NCc1ccccc1)C(=O)N2 (configuration not stated)	LASV entry inh inconclusive, Shiga inhibitor 60.9, CHX counter 25.7 (no result: VACV mCherry inh, Vaccinia Venus)
COC(=O)c1cccc(C(=O)NCc2nc(-c3ccccc3NC(C)=O)oc2C)c1	none (no result: LASV entry inh, Marburg entry inh, Shiga inhibitor, CHX counter)
O=C(/C=C/c1ccc(Cl)c(Cl)c1)N1CCc2ccccc21	Marburg entry inh inconclusive, Shiga inhibitor active, CHX counter 24
O=C(N/N=C/c1ccccc1)NC1CCCCC1	CHX counter 31
COc1cc(NC(=O)CCCc2nnc3n(CC(C)C)c(=O)c4sccc4n23)cc(OC)c1	none (no result: Marburg entry inh, Shiga inhibitor, CHX counter)
CC(=O)c1ccc(NC(=O)CN2CCCC2)cc1	Marburg entry inh inconclusive, Shiga inhibitor 27.5, CHX counter 27.1
COc1ccc(CCC(=O)NNC(=O)Nc2ccc(C(C)=O)cc2)cc1	LASV entry inh 0.71µM
CCOC(=O)c1ccc(NC(=S)N(CCCN2CCN(CC)CC2)Cc2cccs2)cc1	LASV entry inh 10µM, Marburg entry inh 10µM
O=C(N/N=C/c1ccccc1[N+](=O)[O-])c1cnccn1	LASV entry inh inconclusive, Marburg entry inh inconclusive, Shiga inhibitor 91, CHX counter 31
O=C(O)C1CSC(c2coc3ccccc3c2=O)N1 (configuration not stated)	CHX counter 14
CCSc1nnc(C(C)NC(=O)c2ccc(OC)cc2)n1C (configuration not stated)	none (no result: LASV entry inh, Marburg entry inh, Shiga inhibitor, CHX counter)
Cc1[nH][nH]c(=O)c1N=Nc1ccc(F)cc1	none (no result: LASV entry inh, Marburg entry inh, VACV mCherry inh, Vaccinia Venus)
COc1ccc(-n2cc(-c3ccccc3)nc2SC)cc1	Shiga inhibitor 65.2, CHX counter 47.5 (no result: LASV entry inh, Marburg entry inh, VACV mCherry inh, Vaccinia Venus)
COc1ccc(Cn2c(=O)c3oc4ccccc4c3n(CC(=O)Nc3c(C)cccc3C)c2=O)cc1	none (no result: Marburg entry inh, Shiga inhibitor, CHX counter)
O=C(COc1ccccc1C(=O)Nc1ccccc1)Nc1ccc(Br)cc1	none (no result: LASV entry inh, Marburg entry inh, Shiga inhibitor, CHX counter)
Cc1nn(C)cc1CNC(=O)Nc1cccc(Cl)c1	Shiga inhibitor 90.0, CHX counter 67.1
O=C1C(Cl)=C(N2CCCCC2)C(=O)C(Cl)=C1c1cnc(N2CCCCC2)s1	LASV entry inh 12µM, Marburg entry inh inconclusive (no result: VACV mCherry inh, Vaccinia Venus)
COc1ccc(-n2nc(C(=O)N3CCN(c4cccc(C)c4C)CC3)c3c4ccccc4n(C)c3c2=O)cc1Cl	none (no result: Shiga inhibitor, CHX counter)
CCOC(=O)/C=C(\C)N1N=C(c2ccccc2)CC1c1ccccc1 (configuration not stated)	Marburg entry inh inconclusive, Shiga inhibitor 100.0, CHX counter 42.2
CC(C)c1ccc(N=C2N=C(N)c3ccccc32)cc1	LASV entry inh inconclusive, Marburg entry inh inconclusive, VACV mCherry inh inconclusive, Vaccinia Venus inconclusive, Shiga inhibitor 118, CHX counter 80
Cc1ccc(O)c(NC(=O)c2cc(-c3ccc(F)cc3)on2)c1	Marburg entry inh inconclusive, VACV mCherry inh inconclusive, CHX counter 41
O=C(NN=C1CCCC1)c1cccs1	Shiga inhibitor 91.5, CHX counter 62.9
COc1cccc(CNc2ccc3c(c2)ncn3C)c1OC	CHX counter 19
COC(=O)c1cccc(Cn2c(Cl)c(/C=N/NC(=O)c3ccco3)sc2=O)c1	CHX counter 18 (no result: LASV entry inh, Marburg entry inh, VACV mCherry inh, Vaccinia Venus)
O=C(/C=C/Nc1ccc(F)cc1)c1ccc(Oc2ncccn2)cc1	CHX counter 15 (no result: VACV mCherry inh)
COc1cc(/C=N\Nc2nc3ccccc3[nH]2)cc(OC)c1OC	Marburg entry inh 13µM, CHX counter 34
CCC(=O)N1CCc2cc(Br)cc(S(=O)(=O)N3CCCC(C(=O)Nc4ccc(C)c(F)c4)C3)c21 (configuration not stated)	Marburg entry inh inconclusive (no result: Shiga inhibitor, CHX counter)
COc1cc(C(=O)Nc2ccc(S(=O)(=O)N3CCc4ccccc43)cc2)cc(OC)c1OC	Marburg entry inh 12µM (no result: VACV mCherry inh, Vaccinia Venus)
O=C(CSc1ccc(-c2ccc(Cl)cc2)nn1)N1CCCc2ccccc21	LASV entry inh inconclusive, Marburg entry inh inconclusive, CHX counter 13
CC(=O)c1ccc[nH]1	none (no result: LASV entry inh, Marburg entry inh, Shiga inhibitor, CHX counter)
CC(=O)c1ccc2c(c1)Cc1cc(C(C)=O)ccc1-2	LASV entry inh inconclusive, Shiga inhibitor 133.5, CHX counter 30.8
CCC1(c2ccc(Cl)cc2)NC(=S)N(c2ccc(C)cc2)N1 (configuration not stated)	Marburg entry inh inconclusive, VACV mCherry inh inconclusive, Shiga inhibitor 90.5, CHX counter 68.0
Cc1cc(C(=O)N/N=C2\CC(=O)c3ccccc32)c(C)n1-c1ccc(F)cc1	VACV mCherry inh inconclusive, Shiga inhibitor 41.1, CHX counter 22.5 (no result: LASV entry inh, Marburg entry inh)
O=C(Nc1nc(-c2ccccn2)cs1)c1ccccc1-n1cnnn1	VACV mCherry inh 1.3µM, CHX counter 10 (no result: LASV entry inh, Marburg entry inh)
CCCC(=O)N1CCN(c2nc(CC(C)C)c3c(c2C#N)CCC3)CC1	LASV entry inh 12.6µM, Marburg entry inh inconclusive
COc1cc(-c2nnc(CSc3nnc(Nc4ccc(C(C)C)cc4)s3)o2)cc(OC)c1OC	LASV entry inh inconclusive, Marburg entry inh inconclusive, VACV mCherry inh inconclusive, Vaccinia Venus inconclusive, CHX counter 19
Oc1ccccc1-c1cc(C(F)(F)C(F)F)[nH]n1	Marburg entry inh inconclusive, Shiga inhibitor 28, CHX counter 22
Cc1ccsc1/C=N/NC(=O)C1CC(=O)N(c2ccccc2)C1 (configuration not stated)	none
CCc1ccc(NC(=O)CCS(=O)(=O)c2ccc3c(c2)CCN3C(C)=O)cc1	none
Cc1ccc(-c2csc(C(C#N)=C3CCCC3)n2)cc1	LASV entry inh inconclusive, Marburg entry inh inconclusive, Shiga inhibitor 73.6, CHX counter 24.6 (no result: VACV mCherry inh)
Cn1c2ccc(F)cc2c2nc3ccccc3nc21	Marburg entry inh inconclusive
NC(=NC(=O)c1ccc(Cl)cc1)N1N=CCC1c1ccccc1 (configuration not stated)	LASV entry inh inconclusive, Marburg entry inh inconclusive
Nc1cc2nn(-c3ccccc3)nc2cc1Cl	LASV entry inh inconclusive, Shiga inhibitor 141, CHX counter 32
CCOC(=O)C(C)n1cnc2c(oc3ccccc32)c1=O (configuration not stated)	none (no result: VACV mCherry inh, Vaccinia Venus)
COc1ccc(C(=O)N/C(=C\c2cn(S(=O)(=O)N(C)C)c3ccccc23)C(=O)NCCCN2CCOCC2)cc1	none (no result: LASV entry inh, Marburg entry inh, VACV mCherry inh, Vaccinia Venus)
c1ccc2c(CCc3c[nH]c4ccccc34)ccnc2c1	VACV mCherry inh inconclusive (no result: LASV entry inh, Marburg entry inh, Shiga inhibitor, CHX counter)
CCOC(=O)N1CCN(S(=O)(=O)c2ccc(C(=O)N(CCCN(C)C)c3nc4ccc(Cl)cc4s3)cc2)CC1	none (no result: LASV entry inh, Marburg entry inh, VACV mCherry inh, Vaccinia Venus)
COc1ccc(Cn2ccc3nc(C)c(C(=O)Nc4cc(C)cc(C)c4)cc3c2=O)cc1	none (no result: Marburg entry inh, Shiga inhibitor, CHX counter)
CN(C)NC(=O)c1ccsc1NC(=O)c1ccc(S(=O)(=O)N(C)C)cc1	none (no result: LASV entry inh, Marburg entry inh)
Cc1cc(C)c(NC(=O)CNC(=O)CSc2nnc(N)s2)c(C)c1	none (no result: Shiga inhibitor, CHX counter)
O=C(Oc1c(CN2CCOCC2)cc(Cl)c2cccnc12)c1ccccc1F	LASV entry inh inconclusive, Marburg entry inh inconclusive, VACV mCherry inh 7.9µM, Vaccinia Venus 10µM

Source: PubChem
